For 23 compounds, relative cell viability results are on record in the supplement of paper PMC10670038.

The structures appear in SMILES notation. Counter-ions that a name gives are not always drawn. ± gives the standard deviation of the averaged measurements. The full ranking holds about 2,000 compounds; the median of “relative cell viability vs DMSO, compound + 0.2 uM CuET” is about 1, and the lowest 2% start at about 0.25. For the sample, the lowest values were picked, then their nearest neighbours and some compounds at random.

In the experiment the test system is TE10. The experiment can be described thus: relative cell viability vs DMSO, compound + 0.2 uM CuET (fraction); TE10 is an esophageal squamous carcinoma line; higher = less cytotoxic. The settings on record: 2 µM; co-treatment: CuET (bis(diethyldithiocarbamate)copper) 0.2 uM; 48 h. As to the method: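 TE10 ESCC cells (1,000/well, 384-well plates) were treated with Selleck bioactive library compounds at 2 uM combined with 0.2 uM CuET (copper diethyldithiocarbamate) for 48 h. Viability was read by CellTiter-Glo and expressed relative to DMSO wells. Two technical replicates (A, B).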
As to `O=C1c2ccccc2C(=O)c2c1ccc(O)c2O` [Alizarin], the relative cell viability was 1.1 ± 0.029.
As for `CC(C)(C)C(=O)Nc1ccc2c(c1)C(=O)C(=O)c1ccccc1-2`, the relative cell viability is 0.026 ± 0.0042.
Turning to `CC(=O)Nc1ccccc1` [Acetanilide], the relative cell viability came out at 1.018 ± 0.0034.
On to `COc1ccc(OC)c(C2C(C#N)=C(N)Oc3n[nH]c(-c4ccc5ccccc5c4)c32)c1` (stereo not drawn), for which the relative cell viability was determined as 1.06 ± 0.048.
As for `CN(c1ccccc1CNc1nc(Nc2ccc3c(c2)CC(=O)N3)ncc1C(F)(F)F)S(C)(=O)=O`, the figure is 0.709 ± 0.029.
Consider `Cc1ccc(NC(=O)c2ccc(CN3CCN(C)CC3)cc2)cc1Nc1nccc(-c2cccnc2)n1` [Imatinib (STI571)], for which the relative cell viability is 1.05 ± 0.1.
As to `Nc1ccccc1NC(=O)c1ccc(CNC(=O)OCc2cccnc2)cc1` [Entinostat (MS-275)], the relative cell viability is 0.321 ± 0.033.
On to `Nc1ccccc1NC(=O)c1ccc(CNc2nccc(-c3cccnc3)n2)cc1` [Mocetinostat (MGCD0103)], for which the relative cell viability was found to be 0.249 ± 0.039.
For `Cc1ccc(NC(=O)c2ccc(CN3CCN(C)CC3)cc2)cc1Nc1nccc(-c2cccnc2)n1` [Imatinib Mesylate (STI571)] the value was 1.43 ± 0.12.
For `O=C1Cc2c([nH]c3ccc(Br)cc23)-c2ncccc2N1` [1-Azakenpaullone], the relative cell viability amounted to 1.17 ± 0.11.
Regarding `Cc1ccc(-c2csc(NC(=O)c3ccccc3)n2)c(C)c1`, the relative cell viability stood at 1.22 ± 0.19.
With `Cn1c(Nc2ccc(C(F)(F)F)cc2)nc2cc(Oc3ccnc(-c4ncc(C(F)(F)F)[nH]4)c3)ccc21`, the relative cell viability amounted to 0.847 ± 0.035.
For `CCCc1nc(C)c2c(=O)nc(-c3cc(S(=O)(=O)N4CCN(CC)CC4)ccc3OCC)[nH]n12` [Vardenafil HCl Trihydrate], the relative cell viability was found to be 1.1 ± 0.062.
As for `O=C(c1ccc(F)cc1)N1CCCC(c2nc(-c3ccc(F)cc3)no2)C1` (stereo not drawn), the figure is 1.12 ± 0.22; as for `C=CC(=O)N1CC(=Cc2ccc([N+](=O)[O-])cc2)C(=O)C(=Cc2ccc([N+](=O)[O-])cc2)C1`, 0.126 ± 0.015; as for `CN1C(C(=O)Nc2ccccn2)=C(O)c2ccccc2S1(=O)=O` [Piroxicam], 1.02 ± 0.064.
For the compound `Nc1ccccc1NC(=O)c1cnccn1`, the relative cell viability was determined as 1.16 ± 0.018.
Consider `CC(C)Oc1ccc2c(=O)c(-c3ccccc3)coc2c1` [Ipriflavone (Osteofix)], for which the relative cell viability stood at 0.968 ± 0.056.
As for `CCC(=O)OCC(=O)[C@@]1(OC(=O)CC)[C@@H](C)C[C@H]2[C@@H]3CCC4=CC(=O)C=C[C@]4(C)[C@@]3(F)[C@@H](O)C[C@@]21C` [Betamethasone Dipropionate], the figure is 1.05 ± 0.052; as for `CC(C)(C)c1ccc(S(=O)(=O)/C=C/C#N)cc1`, 0.107 ± 0.0014; as for `Cc1ccc(S(=O)(=O)C=CC#N)cc1`, 0.101 ± 0.0039.
In the case of `Cc1cc(C)c(-c2csc(NC(=O)c3ccccc3)n2)c(C)c1`, the relative cell viability came out at 1.17 ± 0.069.
As for `O=C(NO)c1ccc(CC(=O)N(CCO)c2ccccc2)cc1`, the figure is 1.056 ± 0.0057.
